Source: the supplement of paper PMC10981050
Where “and” joins values, the source holds several entries; their conditions need not be identical. Identical values can stand only once. Counter-ions that a name gives are not always drawn.

Key:
Experiment in all cases: cell viability relative to vehicle control; higher = less cytotoxic
Conditions in all cases: 10 µM
K562 = system: K562
Method in brief: (§1)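 Each screen used CRISPR-edited mutant and wild-type clones from four leukaemia lines. Compounds were acoustically dispensed at a single 10 µM dose, and CellTiter-Glo luminescence was read after 48 h with the supernatant first removed. Viability was analysed in Genedata Screener and given as percent of the on-plate vehicle control.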

MARIMO = system: MARIMO
Method in brief: as §1

MOLM14 = system: MOLM14
Method in brief: as §1

OCI-AML2 = system: OCI-AML2
Method in brief: as §1

Row | Structure (SMILES) | cell viability (K562; SRSF2 genotype: SRSF2 P95H/wt) | cell viability (K562; SRSF2 genotype: SRSF2 wt/wt) | cell viability (MARIMO; SRSF2 genotype: SRSF2 P95H/wt) | cell viability (MARIMO; SRSF2 genotype: SRSF2 wt/wt) | cell viability (MOLM14; SRSF2 genotype: SRSF2 P95H/wt) | cell viability (MOLM14; SRSF2 genotype: SRSF2 wt/wt) | cell viability (OCI-AML2; SRSF2 genotype: P95H/wt) | cell viability (OCI-AML2; SRSF2 genotype: wt/wt)
1 | COc1cc(/C=C/c2ccc(O)c(O)c2)cc(OC)c1 [3'-Hydroxypterostilbene] | 74% and 61.4% | 67.4% | 29.2% | 39.9% | 21.3% | 10.6% | 44.4% | 44.7%
2 | O=C(N/N=C/c1cc(O)c(O)cc1O)c1cc2ccccc2cc1O [Dyngo-4a] | 78.9% and 81.5% | 78% | 67.3% | 89.5% | 64.9% | 72% | 85.1% | 79.3%
3 | C[C@@H](Nc1cc(F)cc(F)c1)c1cc(C(=O)N(C)C)cc2c(=O)cc(N3CCOCC3)oc12 | 87% and 91.9% | 85.5% | 52% | 47.3% | 42.3% | 51.1% | 25.5% | 37.4%
4 | N[C@@H]1CN(c2c(F)cc3c(=O)c(C(=O)O)cn([C@@H]4C[C@@H]4F)c3c2Cl)CC12CC2 [Sitafloxacin hydrate] | 103% and 104% | 91.9% | 104% | 105% | 105% | 103% | 102% | 107%
5 | C[C@H]1C[C@@H]2[C@H]([C@@H](O)C[C@@]3(C)[C@H]2CC[C@]3(O)C(=O)CO)[C@@]2(C)C=CC(=O)C=C12 [Methylprednisolone] | 100% and 106% | 103% | 110% | 103% | 95.8% | 98.8% | 99.8% | 107%
6 | Nc1cccc(S(=O)(=O)N2CCCN(S(=O)(=O)c3ccc4c(c3)OCCO4)CC2)c1 | 90.8% and 101% | 101% | 96.3% | 98.8% | 90.5% | 97.7% | 101% | 97.5%
7 | CNC(=C[N+](=O)[O-])NCCSCc1csc(CN(C)C)n1 [Nizatidine] | 106% and 107% | 102% | 101% | 107% | 103% | 101% | 92.9% | 108%
8 | CNCc1ccc(C)c(NC(=O)c2ccc(Nc3nc(-c4ccccc4)c4ccccc4n3)cc2)c1 | 0.99% and 1.39% | 1.34% | 0.68% | 0.61% | 0.42% | 0.52% | 0.4% | 0.57%
9 | CC1CCC2(O)C(C)(C)C3CCC2(C)C1C3 (stereo not given) [Patchouli alcohol] | 92.3% and 85.5% | 89.2% | 89.5% | 102% | 91.1% | 89.5% | 80.6% | 93%
10 | NCCc1c[nH]cn1 [Histamine] | 96.1% and 97.6% | 91.1% | 84% | 93% | 56% | 63.6% | 81.6% | 82.4%
11 | CCc1ccc(/C=C2/SC(=S)NC2=O)cc1 | 106% and 101% | 102% | 100% | 108% | 105% | 104% | 91% | 91.2%
12 | COc1cc(N)c(Cl)cc1C(=O)NC1CCN(CCCOc2ccc(F)cc2)CC1OC (stereo not given) [Cisapride hydrate] | 93.4% and 92.3% | 95.5% | 93.3% | 105% | 99.8% | 102% | 105% | 99.8%
13 | O=C(/C=C/c1ccccc1)OCc1ccccc1 [Benzyl cinnamate] | 101% and 100% | 103% | 85.5% | 99.6% | 108% | 104% | 92.1% | 93.1%
14 | CCOC(=O)c1ccc(N2NC(=O)C(=Cc3ccc([N+](=O)[O-])o3)C2=O)cc1 | 95.6% and 99.7% | 96% | 95.8% | 90.9% | 90.8% | 94.9% | 102% | 107%
15 | C=CC(=O)Nc1cc2c(Nc3ccc(F)c(Cl)c3)ncnc2cc1OCCCN1CCOCC1 [CI-1033 (Canertinib)] | 66.7% and 78.1% | 61.7% | 52% | 61.5% | 12.8% | 15.9% | 27.6% | 31.4%
16 | C#CCN[C@@H]1CCc2ccccc21 [Rasagiline mesylate] | 98% and 105% | 101% | 105% | 106% | 99.4% | 104% | 108% | 107%
17 | COc1cc2c(cc1O)C[C@H]1c3cc(O)c(OC)cc3CC[N+]1(C)C2 (stereo not given in full) [Phellodendrine chloride] | 92.6% and 101% | 98.5% | 100% | 95.6% | 103% | 95.9% | 96.7% | 102%
18 | O=C(O)c1cc(O)cc(Cl)c1 [3-chloro-5-hydroxybenzoic Acid] | 104% and 101% | 103% | 96.3% | 95.1% | 105% | 107% | 96.9% | 109%
19 | CC(=O)O[C@@H]1CC[C@@]2(C)[C@@H](CC[C@]3(C)[C@@H]2C(=O)C=C2[C@@H]4[C@@H](C)[C@H](C)CC[C@]4(C)CC[C@]23C)[C@@]1(C)C(=O)O | 99.7% and 94.1% | 83.4% | 106% | 101% | 74.3% | 82.3% | 87.1% | 90.6%
20 | CC1(C)[C@@H](O[C@H]2O[C@H](C(=O)O)[C@@H](O)[C@H](O)[C@H]2O[C@@H]2O[C@H](C(=O)O)[C@@H](O)[C@H](O)[C@H]2O)CC[C@]2(C)[C@H]3C(=O)C=C4[C@@H]5C[C@@](C)(C(=O)O)CC[C@]5(C)CC[C@@]4(C)[C@]3(C)CC[C@@H]12 [Ammonium Glycyrrhizinate (AMGZ)] | 101% and 111% | 107% | 107% | 102% | 104% | 106% | 112% | 95.4%
